# Screens from PubChem BioAssay.
# D2 PAM-1 – human D2 receptor positive allosteric modulation | P14416 | DiscoveRx D2 beta-arrestin cells, luminescence, 90 min; 100% = 57 uM dopamine signal | potentiation, % (no concentration beside the values) | 360,000 compounds, 0.23% hits; in the data active means potentiation above about 50%; inconclusive means mostly about 30% to 49%
# Target sequence (P14416 whole entry, looked up): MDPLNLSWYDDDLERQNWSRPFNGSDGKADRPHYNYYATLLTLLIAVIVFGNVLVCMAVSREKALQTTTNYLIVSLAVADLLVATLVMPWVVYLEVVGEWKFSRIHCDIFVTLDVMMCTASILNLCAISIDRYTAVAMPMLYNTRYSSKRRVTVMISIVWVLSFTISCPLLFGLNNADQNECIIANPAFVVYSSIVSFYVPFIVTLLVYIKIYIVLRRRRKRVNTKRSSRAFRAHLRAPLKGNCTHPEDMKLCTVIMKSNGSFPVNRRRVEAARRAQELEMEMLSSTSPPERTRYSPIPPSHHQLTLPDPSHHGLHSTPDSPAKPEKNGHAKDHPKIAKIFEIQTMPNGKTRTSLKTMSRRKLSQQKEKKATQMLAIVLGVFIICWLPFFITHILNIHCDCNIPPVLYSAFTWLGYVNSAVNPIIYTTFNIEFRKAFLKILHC
#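 PathHunter D2 cells, attached overnight at 37 deg C, received compound in DMSO plus dopamine at EC20 (50 nM final) for 90 min at 37 deg C. Beta-arrestin recruitment was read as luminescence after 1 h with detection reagent at ambient temperature.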
# D2 PAM-2 – D2 dopamine receptor (human) potentiation | HEK293 T-REx D2, calcium flux, EC20 dopamine potentiation | potentiation, % at 10 µM | 340,000 compounds, 0.34% hits | AID 485347;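 active means potentiation over 3 SD above the plate norm, cut at about 30% in these data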
#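 Tetracycline-induced HEK293 T-REx cells force-coupled to calcium signalling expressed D2; compounds were pin-added after a 10 s baseline, read kinetically 180 s, then an EC20 dopamine challenge followed with a further 180 s calcium read.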
# D2 ag-1 – activates the human D2 dopamine receptor; activation, % at 2 µM; P14416; AID 485358; HEK293 T-REx D2 cells, calcium flux agonist mode; 340,000 compounds, 0.53% hits;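 active means activation over 3 SD above normal in the single-dose calcium agonist read, cut at about 30% in these data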
#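 Tetracycline-induced HEK293 Trex cells with D2 receptor force-coupled to calcium signaling, plated overnight at 30 C and loaded with no-wash calcium dye. Calcium flux read kinetically for 180 s after compound addition; responses flag agonists.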
# D2 ag-2 – agonists of human D2 dopamine receptor (beta-arrestin); AID 624465; DiscoveRx PathHunter D2 beta-arrestin, luminescence, 90 min; 100% = 57 uM dopamine signal; 360,000 compounds, 0.084% hits; activation, % (no concentration beside the values); in the data active means activation above about 40%; inconclusive means between about 15% and that limit
#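 DiscoveRx PathHunter D2 beta-arrestin cells (2,100/well) attached overnight, then compound-stimulated 90 min at 37 C in HBSS/10 mM HEPES/0.1% Tween-20 buffer; beta-galactosidase complementation read by luminescence after 1 h at ambient temperature. Dopamine 57 uM final (EC100) as control.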
# D2 antagonist – antagonizes the human D2 dopamine receptor | P14416 | HEK293 TREx D2 cells, calcium flux, dopamine EC80 | 340,000 compounds, 2% hits | inhibition, % at 10 µM; in the data active means inhibition above about 30%; inactive means below that, where a call was filed
#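 Compounds are added to dye-loaded, induced HEK293 T-REx cells coupled to calcium release via D2; after a 3 min kinetic read an EC80 dopamine stimulus is given and fluorescence is recorded for 3 more min.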
# Hits are given with their value; – = inactive; ? = inconclusive; · = no result shown; ! = repeats disagree. This is a sample that favours compounds with a hit; in the whole collection about 2.4% have one here.
SMILES,D2 PAM-1,D2 PAM-2,D2 ag-1,D2 ag-2,D2 antagonist
COc1ccc2nc(NC(=O)C3CCN(S(=O)(=O)c4cnc[nH]4)CC3)sc2c1,–,–,–,–,32.3
COc1cccc(-c2noc(C3CCCN(C(=O)c4ccc(F)cc4F)C3)n2)c1 (stereo unspecified),–,–,–,–,32.7
NCCC(=O)N1c2ccccc2Sc2ccc(Cl)cc21,–,–,42,–,48
COc1ccc(C(=O)NNC(=O)CSc2nnc(-c3cccnc3)o2)cc1,–,42,–,–,–
C[N+](C)(C)CCOC(=O)CCC(=O)OCC[N+](C)(C)C,–,·,·,–,·
COc1ccc(-c2noc(-c3ccccc3C(=O)NCc3ccco3)n2)cc1,–,–,–,–,–
COc1ccc2c(c1)C=C(CN1CCN(Cc3ccccc3C)C(CCO)C1)CO2 (stereo unspecified),–,–,–,–,58
CCCNC(=S)NC1CC2CCC(C1)N2Cc1ccccc1 (stereo unspecified),–,–,–,–,67.3
COC(=O)c1[nH]c2cc(OC)ccc2c1NC(=O)CCN1CCN(c2ccccc2)CC1,–,–,–,–,63.2
CC(C)CNC(=S)NC1CC2CCC(C1)N2Cc1ccccc1 (stereo unspecified),–,–,–,–,89.9
Cc1ccc(C2=Nc3ccccc3N(CC(=O)Nc3ccccc3C)C(=O)C2)cc1C,·,–,·,·,·
CCN1CCN(C2=CC3=CC(=C(C#N)C#N)CCC3CC2)CC1 (stereo unspecified),–,–,141.8,–,79.4
CC(=O)c1ccccc1OCC(O)CN1CCN(c2ccccn2)CC1 (stereo unspecified),–,–,–,–,–
CC1CC(C)(C)N(C(=O)CN2CCN(C)CC2)c2ccccc21 (stereo unspecified),–,–,–,–,–
CCC(NS(=O)(=O)c1ccc(C)cc1)C(=O)N1CCC2(O)CCCCC2C1 (stereo unspecified),–,39,–,–,–
Cc1cc(NS(=O)(=O)c2ccccc2)c(C)c(Cl)c1O,61.3,–,–,–,–
COc1ccccc1N1CCN(Cc2ccco2)CC1,–,–,–,–,–
CC1CCN(CCCCOc2ccc(C(C)(C)C)cc2)CC1,–,–,–,–,33
CCn1c2ccccc2c2cc(NC(=O)Cc3ccc(S(=O)(=O)N4CCOCC4)s3)ccc21,–,–,–,–,36.2
CCCn1cc(S(=O)(=O)CC(=O)NC2CCCCC2)c2ccccc21,–,–,–,–,51
N#Cc1cc2ccccc2nc1SCc1cccnc1,–,–,–,–,30.5
C[N+](C)(C)CC/C=C1/c2ccccc2CSc2ccccc21,–,–,–,–,–
Cc1cc2c(cc1S(=O)(=O)CCC(=O)N1CCCCC1C)OCC(=O)N2 (stereo unspecified),·,–,–,·,·
CCN1CCCC(NC(=O)c2cc([N+](=O)[O-])ccc2OC)C1 (stereo unspecified),–,–,–,–,39
CCc1cc2cc3c(cc2nc1SCC(=O)Nc1cc(C)on1)OCO3,–,–,–,–,32
SMILES,D2 PAM-1,D2 PAM-2,D2 ag-1,D2 ag-2,D2 antagonist
COc1ccccc1CNC(=O)C1=C(C)C(=O)OC12CCC(C)CC2 (stereo unspecified),–,–,–,–,47
CC1=C(/C=C/C(C)=C/C=C/C(C)=C/C(=O)Nc2ccc(O)cc2)C(C)(C)CCC1,56.1!,–,–,–,–
COc1ccc2ccccc2c1/C=N/Nc1cccc(C(=O)O)c1,–,–,–,–,–
Cc1csc(=O)n1CCC(=O)OCC(=O)Nc1ccc(C(N)=O)cc1,–,–,–,–,–
CCOCCCNCc1ccc(OCCC(C)C)c(OC)c1,–,–,–,–,35
Cc1cccc2cc(CN(CC3CCCO3)C(=O)NC3CCCCC3)c(=O)[nH]c12 (stereo unspecified),–,–,–,–,–
CCOc1ccccc1C(=O)NC1CCN(Cc2ccccc2)CC1,–,–,–,–,89.2
CCN(CC)S(=O)(=O)c1ccc(NC(=O)Cn2c(=O)sc3ccccc32)cc1,–,–,–,–,43
CCCCOC(=O)C1[C@H]2C(=O)N(Cc3cccs3)C[C@]23C=C[C@H]1O3 (stereo partly specified),–,–,–,–,–
Cc1cc(C)c2c(n1)nn1c(C)c(CCC(=O)NCc3ccc(Cl)cc3)c(C)nc21,·,–,–,·,·
CC(=O)Nc1sc(N/N=C\c2ccco2)nc1-c1cccs1,78.2,–,–,?,–
O=C1O/C(=C/c2ccccc2)c2ccccc21,–,–,–,–,–
Clc1ccc(/C=N/Nc2nnc(-c3ncc[nH]3)c3ccccc23)cc1,–,–,–,–,70.4
Cc1ccc(CN2C(=O)C(=O)c3cc(Br)cc(C)c32)cc1,·,–,–,·,·
Cc1ccc(NC(=O)C2CCCN(S(=O)(=O)c3c(C)noc3/C=C/N(C)C)C2)c(C)c1 (stereo unspecified),–,–,–,–,–
O=C1C(Nc2ccccc2)=C(N2CCCCC2)C(=O)c2ccccc21,–,–,–,–,–
Cn1cc(CN2CCN(c3ccccc3)CC2)c2ccccc21,–,–,74,–,81
O=C(NC1CCN(Cc2ccccc2)CC1)c1ccccc1OCc1ccccc1,–,–,–,–,85.6
CCN1CCCC1CNC(=O)c1cc(NC(C)=O)c(N(C)C)cc1OC (stereo unspecified),–,–,–,–,69
CC1=C(C(=O)OCCOc2ccccc2)C(c2coc3ccccc3c2=O)C2=C(CCCC2=O)N1 (stereo unspecified),–,43,–,–,–
Fc1ccc(CN2CCCCCC2)c(F)c1,–,–,–,–,–
CC(CCc1ccccc1)NC(=O)CN1CCN(Cc2ccccc2)C1=O (stereo unspecified),–,–,–,–,–
O=C(O)CN1C(=O)COc2cc(S(=O)(=O)N3CCCC3)ccc21,–,–,–,–,31
Cn1c(=NC(=O)c2ccc(S(=O)(=O)N3CCCc4ccccc43)cc2)sc2cc(S(C)(=O)=O)ccc21,–,–,–,–,–
Cc1ccc(NC(=O)CN(C)C(=O)COc2cc(F)ccc2[N+](=O)[O-])cc1,–,–,–,–,62
SMILES,D2 PAM-1,D2 PAM-2,D2 ag-1,D2 ag-2,D2 antagonist
O=C(COC(=O)COc1ccccc1)NC12CC3CC(CC(C3)C1)C2,–,–,–,–,34
CCOC(=O)C1C(=O)Nc2nc(C)nn2C1c1ccccc1 (stereo unspecified),–,–,–,–,41.9
CC(CCc1ccccc1)NC(=O)c1ccc(C(=O)NC(C)CCc2ccccc2)cc1 (stereo unspecified),–,–,–,–,–
CN(C)c1cccc2c(S(=O)(=O)Nc3ccccn3)cccc12,54,·,–,–,–
CCCCN1C2CCCC1CC(NC(=O)c1cccc(Cl)c1)C2 (stereo unspecified),–,–,–,–,31
O=C(CNc1ccccc1)N/N=C/c1ccc2c(c1)OCO2,–,–,–,–,37
